The whole screen tested about 5,500 compounds, of which about 2,000 (36%) were called active. About 18% were inconclusive and are not listed. The list shows a part of the results. Unmarked numbers belong to inactive results. Cut-off read from the data, not from the text of the source: active = normalized growth mostly below about 0.91 (no sharp cut-off); inconclusive = no clear call, values can overlap the other calls; inactive = mostly above about 0.92.
Assay: chemical genetic growth profiling, strain panel (AID 1159580);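 note: tested at 20 µM; growth read once vehicle control cultures reached saturation at 30 °C; 1 = growth at the plate median or of vehicle wells; lower values mean less growth of the strain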
Conditions: growth OD

Structure (SMILES): C[C@]12CCC3C(CC[C@H]4C[C@@H](O)CC[C@]34C)C1CCC2=O (some centres undefined)
- normalized growth (S. cerevisiae deletion strains, locus YKL068W, hits give low values): 1.03
- normalized growth (S. cerevisiae deletion strains, locus YKL085W, strain MDH1 (second series), hits give low values): 0.973
- normalized growth (S. cerevisiae deletion strains, locus YKL085W, strain MDH1, hits give low values): 0.973
- normalized growth (S. cerevisiae deletion strains, locus YKL160W, strain elf1, hits give low values): 0.919
- normalized growth (S. cerevisiae deletion strains, locus YKL190W, strain CNB1, hits give low values): 0.862 (active)
- normalized growth (S. cerevisiae deletion strains, locus YKR001C, strain vps1, hits give low values): 0.899 (active)
- normalized growth (S. cerevisiae deletion strains, locus YKR026C, strain gcn3, hits give low values): 1.06
- normalized growth (S. cerevisiae deletion strains, locus YKR091W, strain srl3, hits give low values): 1.05
- normalized growth (S. cerevisiae deletion strains, locus YLL001W, strain dnm1, hits give low values): 0.923
- normalized growth (S. cerevisiae deletion strains, locus YLL026W, hits give low values): 0.994
- normalized growth (S. cerevisiae deletion strains, locus YLL041C, strain sdh2, hits give low values): 1.04
- normalized growth (S. cerevisiae deletion strains, locus YLR027C, strain aat2, hits give low values): 0.939
- normalized growth (S. cerevisiae deletion strains, locus YLR039C, strain RIC1, hits give low values): 0.388 (active)
- normalized growth (S. cerevisiae deletion strains, locus YLR058C, strain SHM2, hits give low values): 0.799 (active)
- normalized growth (S. cerevisiae deletion strains, locus YLR102C, strain apc9, hits give low values): 1.02
- normalized growth (S. cerevisiae deletion strains, locus YLR113W, strain HOG1, hits give low values): 1.01
- normalized growth (S. cerevisiae deletion strains, locus YLR221C, strain rsa3, hits give low values): 0.86 (active)
- normalized growth (S. cerevisiae deletion strains, locus YLR258W, strain gsy2, hits give low values): 0.945
- normalized growth (S. cerevisiae deletion strains, locus YLR262C, strain YPT6 (second series), hits give low values): 0.435 (active)
- normalized growth (S. cerevisiae deletion strains, locus YLR262C, strain YPT6, hits give low values): 0.413 (active)
- normalized growth (S. cerevisiae deletion strains, locus YLR268W, strain sec22, hits give low values): 0.834 (active)
- normalized growth (S. cerevisiae deletion strains, locus YLR320W, strain mms22, hits give low values): 0.606 (active)
- normalized growth (S. cerevisiae deletion strains, locus YLR330W, strain CHS5, hits give low values): 0.87 (active)
- normalized growth (S. cerevisiae deletion strains, locus YLR342W, strain FKS1 (second series), hits give low values): 0.733 (active)
- normalized growth (S. cerevisiae deletion strains, locus YLR342W, strain FKS1, hits give low values): 0.995
- normalized growth (S. cerevisiae deletion strains, locus YLR357W, strain rsc2, hits give low values): 1.16 [resistant] (active)
- normalized growth (S. cerevisiae deletion strains, locus YLR370C, strain arc18, hits give low values): 1.04
- normalized growth (S. cerevisiae deletion strains, locus YLR371W, strain rom2, hits give low values): 1.03
- normalized growth (S. cerevisiae deletion strains, locus YLR384C, strain iki3, hits give low values): 1.03
- normalized growth (S. cerevisiae deletion strains, locus YLR418C, strain cdc73, hits give low values): 0.589 (active)
- normalized growth (S. cerevisiae deletion strains, locus YML016C, strain PPZ1, hits give low values): 0.931
- normalized growth (S. cerevisiae deletion strains, locus YML032C, strain rad52, hits give low values): 0.744 (active)
- normalized growth (S. cerevisiae deletion strains, locus YML120C, strain ndi1, hits give low values): 0.935
- normalized growth (S. cerevisiae deletion strains, locus YML124C, strain tub3, hits give low values): 0.944
- normalized growth (S. cerevisiae deletion strains, locus YMR058W, strain fet3, hits give low values): 0.943
- normalized growth (S. cerevisiae deletion strains, locus YMR078C, strain ctf18, hits give low values): 0.979
- normalized growth (S. cerevisiae deletion strains, locus YMR125W, strain sto1, hits give low values): 1.06
- normalized growth (S. cerevisiae deletion strains, locus YMR129W, hits give low values): 1.04
- normalized growth (S. cerevisiae deletion strains, locus YMR205C, strain PFK2, hits give low values): 0.94
- normalized growth (S. cerevisiae deletion strains, locus YMR223W, strain ubp8, hits give low values): 0.794 (active)
- normalized growth (S. cerevisiae deletion strains, locus YMR231W, strain pep5, hits give low values): 1.01
- normalized growth (S. cerevisiae deletion strains, locus YMR263W, strain SAP30, hits give low values): 0.925
- normalized growth (S. cerevisiae deletion strains, locus YMR307W, strain GAS1, hits give low values): 0.963
- normalized growth (S. cerevisiae deletion strains, locus YNL067W, strain RPL9B, hits give low values): 0.825 (active)
- normalized growth (S. cerevisiae deletion strains, locus YNL071W, strain lat1, hits give low values): 0.663 (active)
- normalized growth (S. cerevisiae deletion strains, locus YNL153C, strain GIM3, hits give low values): 0.747 (active)
- normalized growth (S. cerevisiae deletion strains, locus YNL183C, strain NPR1, hits give low values): 0.874
- normalized growth (S. cerevisiae deletion strains, locus YNL209W, strain ssb2, hits give low values): 0.965
- normalized growth (S. cerevisiae deletion strains, locus YNL233W, strain BNI4, hits give low values): 0.747 (active)
- normalized growth (S. cerevisiae deletion strains, locus YNL248C, strain rpa49, hits give low values): 0.888
- normalized growth (S. cerevisiae deletion strains, locus YNL250W, strain rad50, hits give low values): 0.934
- normalized growth (S. cerevisiae deletion strains, locus YNL271C, strain bni1, hits give low values): 0.94
- normalized growth (S. cerevisiae deletion strains, locus YNL298W, strain CLA4, hits give low values): 0.869 (active)
- normalized growth (S. cerevisiae deletion strains, locus YNL307C, strain MCK1, hits give low values): 0.366 (active)
- normalized growth (S. cerevisiae deletion strains, locus YNL322C, strain KRE1 (second series), hits give low values): 1.03
- normalized growth (S. cerevisiae deletion strains, locus YNL322C, strain KRE1, hits give low values): 0.908 (active)
- normalized growth (S. cerevisiae deletion strains, locus YNR049C, strain mso1, hits give low values): 1.04
- normalized growth (S. cerevisiae deletion strains, locus YNR052C, strain pop2, hits give low values): 0.768 (active)
- normalized growth (S. cerevisiae deletion strains, locus YOL006C, strain TOP1, hits give low values): 0.425 (active)
- normalized growth (S. cerevisiae deletion strains, locus YOL012C, strain htz1): 1.94
- normalized growth (S. cerevisiae deletion strains, locus YOL147C, strain pex11, hits give low values): 0.803 (active)
- normalized growth (S. cerevisiae deletion strains, locus YOR001W, strain rrp6, hits give low values): 0.847 (active)
- normalized growth (S. cerevisiae deletion strains, locus YOR061W, strain CKA2, hits give low values): 0.91
- normalized growth (S. cerevisiae deletion strains, locus YOR069W, strain VPS5, hits give low values): 0.913 (active)
- normalized growth (S. cerevisiae deletion strains, locus YOR070C, strain gyp1, hits give low values): 0.903 (active)
- normalized growth (S. cerevisiae deletion strains, locus YOR080W, strain dia2, hits give low values): 1.02
- normalized growth (S. cerevisiae deletion strains, locus YOR083W, strain WHI5, hits give low values): 0.882 (active)
- normalized growth (S. cerevisiae deletion strains, locus YOR106W, strain vam3, hits give low values): 0.909
- normalized growth (S. cerevisiae deletion strains, locus YOR136W, strain idh2, hits give low values): 0.999
- normalized growth (S. cerevisiae deletion strains, locus YOR144C, strain elg1, hits give low values): 0.973
- normalized growth (S. cerevisiae deletion strains, locus YOR184W, strain ser1, hits give low values): 0.363 (active)
- normalized growth (S. cerevisiae deletion strains, locus YOR231W, strain MKK1, hits give low values): 0.888
- normalized growth (S. cerevisiae deletion strains, locus YOR265W, strain rbl2, hits give low values): 0.968
- normalized growth (S. cerevisiae deletion strains, locus YOR270C, strain vph1, hits give low values): 0.682 (active)
- normalized growth (S. cerevisiae deletion strains, locus YOR290C, strain snf2, hits give low values): 0.831 (active)
- normalized growth (S. cerevisiae deletion strains, locus YOR316C, strain cot1, hits give low values): 0.96
- normalized growth (S. cerevisiae deletion strains, locus YPL051W, strain arl3, hits give low values): 0.926
- normalized growth (S. cerevisiae deletion strains, locus YPL055C, strain LGE1, hits give low values): 0.677 (active)
- normalized growth (S. cerevisiae deletion strains, locus YPL078C, strain atp4, hits give low values): 0.898
- normalized growth (S. cerevisiae deletion strains, locus YPL106C, strain sse1, hits give low values): 1.32 [resistant] (active)
- normalized growth (S. cerevisiae deletion strains, locus YPL240C, strain hsp82, hits give low values): 1.01
- normalized growth (S. cerevisiae deletion strains, locus YPL241C, strain CIN2, hits give low values): 0.975
- normalized growth (S. cerevisiae deletion strains, locus YPL256C, strain CLN2, hits give low values): 0.951
- normalized growth (S. cerevisiae deletion strains, locus YPR119W, strain clb2, hits give low values): 1.04
- normalized growth (S. cerevisiae deletion strains, locus YPR141C, strain kar3, hits give low values): 1.03
- normalized growth (S. cerevisiae deletion strains, locus YPR163C, strain tif3, hits give low values): 0.856 (active)
- normalized growth (S. cerevisiae deletion strains, locus YPR167C, strain met16, hits give low values): 0.814 (active)
- normalized growth (S. cerevisiae deletion strains, strain wtn01, hits give low values): 0.849 (active)
- normalized growth (S. cerevisiae strains, strain wild type, hits give low values): 0.815 (active)
